cardiac RTF act – cardiac RTF calcium sensitization. P19429+P45379. IANBD-labeled TnC RTF fluorescence at EC20 calcium; 0% EC20 calcium, 100% full calcium. activation, % at 7.2 µM. actives 0.24% (n = 340,000). AID 493008;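 active means activation above the mean over all tested compounds plus 3 SD, cut at about 30% in these data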;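 further: rise in fluorescence read as greater calcium sensitivity of cardiac thin filaments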
eLon inh – inhibitors of E. coli Lon protease; P0A9M0; purified E. coli Lon protease, fluorescence polarization; inhibition, % at 7.94 µM; actives 0.42% (n = 360,000); AID 602123; in the data active means inhibition above about 13%, passing the limit was not always enough
Target sequence (P0A9M0 whole entry, looked up): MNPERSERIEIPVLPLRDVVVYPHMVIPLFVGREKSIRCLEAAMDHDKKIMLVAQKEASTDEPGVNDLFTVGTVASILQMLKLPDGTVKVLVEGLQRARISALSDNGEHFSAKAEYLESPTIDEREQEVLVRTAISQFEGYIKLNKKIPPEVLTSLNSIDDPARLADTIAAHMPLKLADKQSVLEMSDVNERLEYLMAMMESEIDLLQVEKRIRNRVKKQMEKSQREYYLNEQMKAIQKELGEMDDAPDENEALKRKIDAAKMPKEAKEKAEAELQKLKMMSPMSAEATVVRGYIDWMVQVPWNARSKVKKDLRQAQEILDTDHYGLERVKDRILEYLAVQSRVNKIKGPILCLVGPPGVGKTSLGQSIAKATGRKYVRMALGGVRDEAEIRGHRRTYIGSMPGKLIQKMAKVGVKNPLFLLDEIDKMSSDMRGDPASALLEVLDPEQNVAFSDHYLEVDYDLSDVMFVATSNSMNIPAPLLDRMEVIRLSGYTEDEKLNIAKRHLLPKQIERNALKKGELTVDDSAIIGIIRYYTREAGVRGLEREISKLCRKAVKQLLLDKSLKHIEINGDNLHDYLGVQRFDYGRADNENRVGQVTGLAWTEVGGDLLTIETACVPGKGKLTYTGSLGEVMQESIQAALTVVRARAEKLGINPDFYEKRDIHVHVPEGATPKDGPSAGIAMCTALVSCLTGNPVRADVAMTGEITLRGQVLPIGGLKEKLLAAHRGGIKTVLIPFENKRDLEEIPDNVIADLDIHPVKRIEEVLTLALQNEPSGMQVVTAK
LANA-H2B inh – blocks KSHV LANA binding to histone H2A/H2B. Q9QR71. cell-free LANA-H2A/H2B peptide, fluorescence polarization. inhibition, % (no concentration beside the values). actives 0.6% (n = 320,000); in the data active means inhibition mostly above about 10%, no sharp cut-off; inactive means mostly below about 6.7%
RTF Ca sens inh – cardiac RTF calcium desensitization | P19429+P45379 | IANBD-labeled cardiac RTF, Ca2+ fluorescence | inhibition, % at 7.15 µM | actives 0.12% (n = 340,000) | AID 493244;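 active means inhibition above the mean inhibition of all tested compounds plus 3 SD, cut at about 17% in these data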;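 further: assay run at fixed EC70 calcium of 1.6 mM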
Keap1 Nrf2 FP – Keap1-Nrf2 (human) interaction inhibition. Q14145. Keap1 Kelch-Nrf2 peptide fluorescence polarization, 1536-well. inhibition, % at 9.4 µM. actives 0.15% (n = 340,000); in the data active means inhibition above about 12%;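 further: human Keap1 Kelch domain with fluorescein labeled Nrf2 9mer peptide probe; higher means more block of Keap1 binding to Nrf2 peptide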
C-LANA FP – inhibitors of KSHV LANA C-terminal domain DNA binding | MBP-C-LANA/FAM-LBS DNA binding, fluorescence polarization | inhibition, % at 9 µM | actives 0.078% (n = 340,000);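 active means highest replicate inhibition at or above 60% at 9 µM, even if other replicates fall short; inactive means all replicates below 60% inhibition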
Keap1 TSA – Keap1 (human) Kelch domain binding; max delta Tm, degrees C; actives 8% (n = 400); shares compounds with Keap1 Nrf2 FP; AID 651823; Keap1 Kelch thermal shift, delta Tm; hits give high values; in the data active means max delta Tm above about 0.48 degrees C
Dye-only ctr – counter-screen for Keap1 thermal shift hits: dye-only artifacts | shares compounds with Keap1 Nrf2 FP | Sypro Orange dye-only thermal melt, no protein, delta Tm; top dose 26 µM | delta Tm, degrees C (concentration not given with the values) | 140 tested, under 10 active;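 active means at highest dose tested, delta Tm positive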
Numbers stand for hits; 0 = inactive; - = no result given. Hits are enriched below; roughly 1.3% of the tested compounds scored in any of these assays.

SMILES	cardiac RTF act	eLon inh	LANA-H2B inh	RTF Ca sens inh	Keap1 Nrf2 FP	C-LANA FP	Keap1 TSA	others
CCCNC(=O)C1(C)CCN(C(=O)c2cc(F)cc(F)c2)C1 (stereo unspecified)	-	0	-	-	-	-	-
CC(=O)Nc1ccccc1NC(=O)C/C(C)=N/NC(=O)Cc1cccc2ccccc12	0	0	0	0	0	0	-
COc1cc(Cl)c(C)cc1NCC(=O)Nc1cccc(S(=O)(=O)N2CCCC2)c1	0	0	0	0	28.0	0	0	Dye-only ctr=0
O=C1c2cccc3c(N4CCCCC4)ccc(c23)C(=O)N1c1ccccc1O	72.8	0	0	0	15.9	0	0
CC(C)C[C@H]1CNC(=O)C(=O)N1CC1CCN(CCc2ccccc2)CC1	-	0	-	-	-	-	-
O=C(NC1CCN(Cc2ccccc2)CC1)c1cccc(Br)c1	0	0	0	0	0	0	-
CC1CCN(C(=O)Cn2cc(C(F)(F)F)ccc2=O)c2ccccc2S1 (stereo unspecified)	0	0	0	0	49.3	0	0
N/C(=N/OC(=O)c1ccc(Cl)cc1)c1ncc([N+](=O)[O-])s1	-	0	0	-	22.3	0	0	Dye-only ctr=0
C=CCOc1ccc(C=NNc2ccc(S(=O)(=O)Nc3ccccc3C(=O)O)cc2[N+](=O)[O-])cc1OC	0	0	0	0	12.8	0	0.91
O=C(/C=C/c1ccccc1Cl)NCCCn1ccnc1	0	0	0	0	37.9	0	0
COc1ccc(N(Cc2ccccc2)S(=O)(=O)c2cccc(C(=O)Nc3ncccc3C)c2)cc1	0	0	0	0	22	0	0
CN(N=Nc1ccc([N+](=O)[O-])cc1)c1ccccc1	511.4	0	0	0	113.3	100.6	0
CCCN1C(=O)/C(=C/c2ccc(N3CCOCC3)cc2)NC1=S	0	0	0	0	0	0	-
NC(=O)C1CCN(c2nc(-c3cccc(N)c3)cs2)CC1	0	0	0	0	0	0	-
C=CCN1C(=O)/C(=c2\sc3nc(=O)c(Cc4ccc(OC)c(OC)c4)nn3c2=O)c2ccccc21	-	0	0	-	-	-	-
O=C(Cn1nc(Br)nc1Br)c1ccccc1	0	0	0	0	0	0	-
CC(CNC(=O)c1ccccc1[N+](=O)[O-])NC(=O)c1ccccc1[N+](=O)[O-] (stereo unspecified)	0	0	0	0	0	0	-
CC1=C(C#N)c2nc(N)c(C#N)c(C)c2/C1=C\c1ccc(-c2ccccc2C(=O)O)o1	0	0	-	0	92.0	0	2.26
CCN(C(=O)c1cccs1)C1CCS(=O)(=O)C1 (stereo unspecified)	0	0	-	0	0	0	-
CCC(CC)C(=O)N=C1SC2CS(=O)(=O)CC2N1CCc1ccc(OC)c(OC)c1 (stereo unspecified)	0	0	0	0	0	0	-
N/C(Cc1cccc2ccccc12)=N\O	0	0	0	0	16.6	-	0	Dye-only ctr=0
O=C(Nc1ccccc1C(=O)N1CCCCCC1)c1ccc(F)cc1	0	0	0	0	35.1	0	0	Dye-only ctr=0
COc1ccc(N(CC(=O)Nc2cccc(N(C)S(C)(=O)=O)c2)S(=O)(=O)c2ccc(C)cc2)cc1	0	0	0	0	0	0	-
CC(C)(C)c1cc(OC(=O)C2CCCC2)ccc1O	0	0	0	0	0	0	-
CSc1nsc(/C=C/Nc2ccc(O)cc2C)c1C#N	0	0	0	0	0	0	-
SMILES	cardiac RTF act	eLon inh	LANA-H2B inh	RTF Ca sens inh	Keap1 Nrf2 FP	C-LANA FP	Keap1 TSA	others
CCOCCCn1c(=NC(=O)c2cccs2)c(C#N)cc2c(=O)n3ccccc3nc21	0	0	35	0	23	0	0
COc1cccc(/C=C/C(=O)OCC(=O)c2ccccc2)c1OC	0	0	0	0	0	0	-
CCOC(=O)c1nn(-c2ccc(F)cc2)c(C)c1C(C)=O	0	0	0	0	0	0	-
Nc1c(Cl)ncnc1NCc1ccccc1	0	0	0	0	30.7	0	0
O=C(CCc1ccccc1)Nc1ccc(S(=O)(=O)NC2=NCCCCC2)cc1	0	0	0	0	0	0	-
CN(C)c1ccc(/C=N/NC(=O)CCC(=O)NCc2ccccc2)cc1	0	0	0	0	53.0	0	0
Fc1ccc(C2=CC(c3ccc(Br)o3)n3ncnc3N2)cc1 (stereo unspecified)	172.0	136.7	0	0	36.4	63.6	0
O=C(OCC(=O)N1CCN(C(=O)COC(=O)c2ccc(O)cc2O)CC1)c1ccc(O)cc1O	0	0	0	0	0	0	-
O=C1c2ccccc2C(=O)c2c1ccc(O)c2O	0	0	-	0	13.0	0	0
COc1ccc2nc3ccccc3nc2c1NC(=O)c1ccccc1Cl	0	0	0	0	15.6	0	0
CN(C)c1ccc(NC(=O)CSc2nnc(-c3ccco3)c(-c3ccco3)n2)cc1	0	0	0	0	0	0	-
COc1cc(/C=C/CN2CCN(CCC(C)C)C(CCO)C2)ccc1O (stereo unspecified)	0	0	0	0	17.7	0	0
COc1ccc(OC)c(S(=O)(=O)Nc2ccc(F)cc2)c1	0	0	0	0	12.3	0	0
C[C@@H]1COC(=O)[C@H](NC(=O)OCC2c3ccccc3-c3ccccc32)C/C=C\C[C@@H](CC(=O)N[C@H](CO)Cc2ccccc2)C(=O)N1	0	0	0	0	0	0	-
Cc1cnc(NC(=O)Cc2ccc(S(=O)(=O)N3CCOCC3)s2)s1	0	0	0	0	13.4	0	0
O=C(CCCN1C(=O)/C(=C\c2ccco2)SC1=S)Nc1ccc(O)cc1C(=O)O	0	0	0	0	28.1	109.0	0	Dye-only ctr=0
CC(C)Cn1c(CCNC(=O)c2ccco2)nc2ccccc21	0	0	0	0	0	0	-
CNC(=S)Nc1cccc(C(=O)OC)c1	-	0	0	-	41	-	0	Dye-only ctr=0
O=C(CCCN1C(=O)/C(=C\c2cccs2)SC1=S)Nc1ccc(O)cc1C(=O)O	0	0	0	0	0	0	-
O=C1N=c2ccc(Br)cc2=C1c1sc(=S)n(NS(=O)(=O)c2ccccc2)c1O	0	0	0	0	53	0	2.7	Dye-only ctr=0
O=C(c1[nH]ncc1-c1cccc(Br)c1)C1CO1 (stereo unspecified)	0	0	0	0	0	0	-
O=C(N/C(=C\c1ccccc1)C(=O)N1CCCCC1)c1ccco1	0	0	0	0	0	0	-
CC[C@H](C)[C@H](NC(=O)OCc1ccccc1)C(=O)OCC(=O)N1CCN(c2ccc(F)cc2)CC1	0	0	-	0	25.9	0	0	Dye-only ctr=0
COc1ccc(C2C(C(=O)c3cccs3)=C(O)C(=O)N2c2nncs2)cc1 (stereo unspecified)	31.7	61.6	30.4	0	55.3	64.4	0
O=S(=O)([O-])CCC[n+]1c(SCCCS(=O)(=O)O)sc2ccc(Cl)cc21	0	0	0	0	21	0	0	Dye-only ctr=0
CN(C)c1ccc2c3c(cccc13)C(=O)N(c1ccccc1)C2=O	-	-	0	-	-	-	-

Compound activity from PubChem BioAssay.
